From PubChem BioAssay (NCI)
About 79,000 compounds went through this panel and 15% of them were active in at least one assay; those are over-represented in the sample as a whole. Cut-off read from the data, not from the text of the source: active = growth inhibition above about 70%; inactive = the rest.

Columns and labels:
[1] = NCI Yeast Anticancer Drug Screen. Data for the rad50 strain (AID 155);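 note: 0% = growth of vehicle-only cultures of the same strain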; details: S. cerevisiae rad50 strain growth inhibition; at 50.0 µM; active compounds read high
Procedure, shortened: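 Cells are treated with compound, grown, and their growth is then scored against vehicle-only cultures of the same repair-deficient yeast strain.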

[2] = NCI Yeast Anticancer Drug Screen. Data for the mec2-1 strain (AID 157); details: S. cerevisiae mec2-1 strain, at 50.0 µM, active compounds read high
Procedure, shortened: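 Test agents were screened against the mec2-1 yeast strain, with defined DNA repair or cell cycle alteration. Growth was scored as inhibition against vehicle-only controls.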

[3] = NCI Yeast Anticancer Drug Screen. Data for the sgs1 mgt1 strain (AID 161);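 note: 0% = growth of cultures given vehicle only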; details: S. cerevisiae sgs1 mgt1 strain, at 50.0 µM, active compounds read high
Procedure, shortened: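 Test agents were incubated with a DNA-repair-mutant yeast strain. Growth was then read and compared against vehicle-treated controls.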

[4] = NCI Yeast Anticancer Drug Screen. Data for the cln2 rad14 strain (AID 165);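 note: 0% = growth equal to vehicle treated cultures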; details: S. cerevisiae cln2 rad14 strain, at 50.0 µM, active compounds read high
Procedure, shortened: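 Growth of compound-exposed yeast (cln2 rad14 genotype) measured and expressed as inhibition relative to vehicle.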

[5] = NCI Yeast Anticancer Drug Screen. Data for the bub3 strain (AID 167); details: S. cerevisiae bub3 mutant strain, at 50.0 µM, active compounds read high
Procedure, shortened: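 Part of a panel of yeast mutants defective in DNA damage repair or cell cycle regulation. Each strain is grown with compound, and inhibition is calculated relative to solvent-treated cultures.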

[6] = NCI Yeast Anticancer Drug Screen. Data for the mlh1 rad18 strain (AID 175); details: S. cerevisiae mlh1 rad18 strain growth inhibition; at 50.0 µM; active compounds read high
Procedure, shortened: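 In this whole-cell yeast screen, a strain with altered DNA damage repair is challenged with compound, and its growth is measured against matched vehicle-treated controls.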

Measured: growth inhibition

COC(=O)c1cc(NC(=O)Nc2ccc(F)c([N+](=O)[O-])c2)cc(C(=O)OC)c1
inactive: [1] 8.9% | [2] 4.85% | [3] -4.6% | [4] 7.3% | [5] -1.3% | [6] 26.8%

O=C1OCc2c1cc1cc3c(cc1c2-c1ccc2c(c1)OCO2)OCO3
inactive: [1] 2.1% | [2] -36.1% | [3] 3.4% | [4] 4.8% | [5] -19.2% | [6] 3.85%

CCOC(=O)C1=C(Nc2ccc(F)cc2)C(=O)N(CC)C1
inactive: [1] 1.3% | [2] -15.3% | [3] 24.4% | [4] -6.45% | [5] 19.9% | [6] 21.4%

O=C1/C(=C/c2ccc(O)cc2)CCc2ccc([N+](=O)[O-])cc21
inactive: [1] -10.3% | [2] -1.15% | [3] 9.45% | [4] 13.8% | [5] -0.8% | [6] -55.4%

CSc1ccc(NC(=O)Nc2ccc(Cl)cc2[N+](=O)[O-])cc1
inactive: [1] -4.55% | [2] 40.5% | [3] 13.6% | [4] -6.05% | [5] 17.9% | [6] 20.3%

c1ccc(CNc2ncnc3n[nH]nc23)cc1
inactive: [1] -14% | [2] -11.8% | [3] 1.2% | [4] 0.3% | [5] 20.1% | [6] -8.3%

CCCCCCC1(C=O)C(=O)NC(=O)N1C (stereo unspecified)
inactive: [1] 10.3% | [2] 9.65% | [3] 6.45% | [4] 13.3% | [5] 4.1% | [6] -0.35%

CCOc1ccc(-c2cc(-c3ccc(OCC)cc3)cc(-c3ccc(OCC)cc3)c2)cc1
inactive: [1] -2.05% | [2] -9.7% | [3] 1.3% | [4] -7.2% | [5] -5.05% | [6] -2.85%

CC(=O)CC(=O)OC1CC(C)CCC1C(C)C (stereo unspecified)
inactive: [1] 12.2% | [2] -24.4% | [3] -6.25% | [4] 15.3% | [5] -26.1% | [6] 23.1%

CC1CC(c2ccccc2)(c2ccccc2)CN1C (stereo unspecified)
inactive: [1] -16.1% | [2] 9.4% | [3] 6.55% | [4] -45.3% | [5] 15.2% | [6] 8.5%

CC(=O)Nc1ccc(C(F)(F)F)cc1
inactive: [1] -5.2% | [2] -7.75% | [3] -15.8% | [4] -3.15% | [5] -7.7% | [6] 13.2%

CC(C)(C)C(=O)C(c1ccc(-c2cscn2)cc1)c1ccc(-c2cscn2)cc1
inactive: [1] -2% | [2] -2.8% | [3] -1.1% | [4] 1.3% | [5] -5.3% | [6] -22.2%

NC(CCCCN=Cc1nc(-c2ccccc2)oc1O)C(=O)O (stereo unspecified)
inactive: [1] -33.6% | [2] -52.3% | [3] -50.6% | [4] 21.4% | [5] -27.7% | [6] -47.5%

C[C@@H](O)c1nc(C(N)=O)cs1
inactive: [1] 6.15% | [2] 14.2% | [3] 15.3% | [4] -3.55% | [5] 1.35% | [6] 10.1%

Cc1cc(C)c(S(=O)(=O)O)c(Cc2ccccc2)c1
inactive: [1] -14.4% | [2] -10.6% | [3] 31.5% | [4] -11.6% | [5] -3.35% | [6] 0.45%

CCC(=O)c1cccc(-c2ccccc2)c1C
inactive: [1] 7% | [2] -13.5% | [3] -2.5% | [4] 4.25% | [5] 11.7% | [6] 11.5%

C1CCN(c2nn[nH]n2)CC1
inactive: [1] 4.05% | [2] -2% | [3] 3.75% | [4] -10.3% | [5] 12.4% | [6] 0.4%

CCc1cc2c(c3c1CCC3=O)CC1(Cc3ccc(C)cc3C1)C2 (stereo unspecified)
inactive: [1] -47.1% | [2] -54.5% | [3] -32.5% | [4] -21.6% | [5] -22.1% | [6] -44.7%

CCCCCCCCCCCCCCCCNc1nc(=S)cc(C)[nH]1
inactive: [1] -10.2% | [2] -27.6% | [3] -5.05% | [4] -14.6% | [5] -25% | [6] -10.9%

COc1c2c(c3ccccc3c1O)C1C=CC2C1 (stereo unspecified)
inactive: [1] 7.6% | [2] 7.6% | [3] -37.7% | [4] -5.25% | [5] 0.25% | [6] -16.3%

CC(C)CC(=O)CCc1ccccc1
inactive: [1] -45% | [2] -19.9% | [3] -46.9% | [4] -6.35% | [5] -29.1% | [6] -3.55%
